Screening results from PubChem.
TSHR antag: human thyrotropin receptor antagonism; activity change, negative = inhibition, % at 11.5 µM; hit rate 0.2% among 330,000; AID 504810; TSHR-expressing cells, TSH-stimulated cAMP HTRF, 2 h; active compounds read low;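 active = activity change below a set negative limit, meaning inhibition stronger than a set level, cut at about -70% in these data; inconclusive = activity change between two set negative limits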; note: % is set by controls: 0 for no effect and ±100 for the full control effect
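Read-out is FRET at 665 nm (cryptate excitation 337 nm) from a cryptate-tagged anti-cAMP antibody, competed by cell cAMP against cAMP-d2. Compounds are tested on freshly harvested TSHR cells challenged with 4nM TSH (EC80) for 2 hours at 37 deg C.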
VDR inh: inhibitors of human vitamin D receptor. P11473. VDR-SRC2-3 peptide fluorescence polarization, 2 h. Potency, µM, without a hit: max response, negative = inhibition, hits mostly inhibitors. hit rate 0.93% among 400,000. AID 504847; note: potency is the fitted concentration of half-maximal effect; % is set by controls: 0 for no effect and ±100 for the full control effect
Target sequence (P11473 whole entry, looked up): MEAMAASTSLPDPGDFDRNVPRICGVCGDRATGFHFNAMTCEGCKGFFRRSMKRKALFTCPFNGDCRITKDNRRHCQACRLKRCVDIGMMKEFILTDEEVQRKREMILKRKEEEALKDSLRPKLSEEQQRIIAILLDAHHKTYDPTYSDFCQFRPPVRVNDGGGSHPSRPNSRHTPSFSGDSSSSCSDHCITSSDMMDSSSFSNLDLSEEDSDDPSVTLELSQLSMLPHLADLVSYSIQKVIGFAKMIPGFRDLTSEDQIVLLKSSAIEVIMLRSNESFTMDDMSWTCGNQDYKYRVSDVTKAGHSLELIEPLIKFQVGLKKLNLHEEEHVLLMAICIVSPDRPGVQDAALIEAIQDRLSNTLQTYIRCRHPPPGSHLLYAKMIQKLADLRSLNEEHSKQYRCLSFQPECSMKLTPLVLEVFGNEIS
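Two reagent solutions held at 4 deg C in the dark were dispensed, compounds pinned at 23 nl, and the mixture incubated 2 h at room temperature. Read-out: fluorescence polarization of VDR–SRC2-3 peptide binding.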
PLK1 PBD block: blocks phosphopeptide binding to human PLK1 polo-box domain | hit rate 2.8% among 360,000 | Plk1 PBD binding of FITC phosphopeptide, fluorescence polarization | Potency, µM, inactives show max response, negative = inhibition, most hits filed as inhibitors | P53350; note: potency is the fitted concentration of half-maximal effect; series mostly up to about 57 µM; % is set by controls: 0 for no effect and ±100 for the full control effect; nearly all actives have a fitted effect of over 65% in size
uPA generation: inhibitors of cell surface uPA generation; AID 540303; cell surface uPA generation assay, qHTS; Potency, µM (series often up to 38.3 µM), without a hit: top-dose activity change, negative = inhibition, usual class: inhibitors; hit rate 0.31% among 330,000; active = well fitted inhibition curve with a large enough effect; inconclusive = small, poorly fitted or top-dose-only effect; inactive = no such curve, though single readings can be large or run the other way; tested in mouse RAW 264.7 cells; note: potency is the fitted concentration of half-maximal effect; % is set by controls: 0 for no effect and ±100 for the full control effect; nearly all actives have a fitted effect of over 55% in size
TSG101-PTAP inh: blocks PTAP/TSG101 interaction to inhibit HIV-1 budding; Q99816; Fluorescence polarization, FITC-PTAP peptide / Tsg101 binding; Potency, µM (titrated, usually from 115 µM), inactives show at the top dose activity change, negative = inhibition, usual class: inhibitors; 340,000 tested, under 10 active; AID 493005; active = well fitted inhibition curve with a large enough effect in the main read-out, with a control signal flat, not every such curve was filed as active; inconclusive = small, poorly fitted or top-dose-only effect, or effect the other way, or a change in a side signal; inactive = no such curve, though single readings can be large or run the other way; note: potency is the fitted concentration of half-maximal effect; % of control where 0% means no effect
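Fluorescence anisotropy tracks displacement of a FITC-tagged PTAP peptide (50 nM) from the Tsg101 binding domain (10 uM), following a 20 min room-temperature incubation at pH 7.5.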
Numbers without * were called inactive; ? = inconclusive; · = no result shown. A selection: hits, their analogues and other compounds. The true share with any hit is near 3.1%. Unless noted, calls come from the whole dose curve; as a rule, active = well fitted curve in the direction sought with a large enough effect; inconclusive = small, poorly fitted or top-dose-only effect, or another doubt; inactive = no such curve, though single readings can be large; an effect the other way counts as inactive or inconclusive.

SMILES	TSHR antag	VDR inh	PLK1 PBD block	uPA generation	TSG101-PTAP inh
Cc1ccc(Cn2c(C)c(CNCC(C)c3ccccc3)c(C(=O)O)c2C)cc1 (stereo not drawn)	·	13.1%	·	·	·
Cc1ccc(NC(=O)CCC(=O)NNS(=O)(=O)c2ccccc2)cc1C	4.1	?	26.7µM*	-1.3%	-3.7%
O=C(NCCc1ccccn1)C(F)(F)C(F)(F)C(F)(F)C(F)(F)C(F)(F)C(F)F	26.5	?	26.7µM*	2.8%	-3.0%
COc1cccc(-c2nc(CSCC(=O)NCCc3ccc(Cl)cc3)c(C)o2)c1	·	-20.1%	·	·	·
COc1ccc(NC(=O)Cn2c3ncccc3c(=O)n2-c2ccc(C)c(C)c2)c(OC)c1	·	6.8%	·	·	·
N#C/C(=C\c1cccc([N+](=O)[O-])c1)C(=O)NCc1cccnc1	1.3	?	-17.8%	-1.8%	1.5%
O=C(NN=Cc1ccc2c(c1)CCC2)c1cccc([N+](=O)[O-])c1	·	·	-4.9%	·	·
CC1=C/C(=C\c2ccc(Br)o2)C(=O)O1	-2.6	2.5%	18.9µM*	7.7%	-3.7%
Cc1ccc(SCCCCN2CCNCC2)cc1	3.1	-14.3%	16.8µM*	-1.2%	-7.4%
COc1ccc(S(=O)(=O)NCC2CCC(C(=O)NCc3ccco3)CC2)cc1 (stereo not drawn)	-11.3	-6.1%	10.6µM*	-2.4%	-4.9%
O=C(Nc1nccs1)C1CCN(S(=O)(=O)c2cccnc2)CC1	13.2	-0.7%	1.7%	16.9%	-1.8%
Cc1ccc(S(=O)(=O)CCC(=O)Nc2ccc(Br)cc2)cc1	17.0	3.9%	-6.6%	-6.4%	-1.2%
COCOc1cccc(CN2CCC2(C)C(=O)Nc2ccc(C)c(O)c2)c1 (stereo not drawn)	·	·	-0.6%	·	·
Cc1ccc(Cl)cc1NC(=O)CSC(N)=O	-2.5	44.7µM*	?	-7.2%	-1.8%
Cc1ccc(CCN2C(=O)c3ccc(C(=O)O)cc3C2=O)cc1	-22.7	·	·	·	·
S=c1[nH]c2ccc(Cl)cc2s1	-14.4	-6.7%	?	0.6%	-3.5%
Cc1cc(C)c2nc(N3CCCC(C(=O)NCc4ccccc4F)C3)sc2c1 (stereo not drawn)	·	-23.4%	·	·	·
COc1ccc(COn2nnc3ccc(S(=O)(=O)N4CCOCC4)cc32)cc1F	-5.2	6.2%	-6.1%	-6.0%	-1.8%
CCCCCCCN(C(=O)CCl)c1cccc(C)c1	-2.9	?	-5.8%	-9.2%	2.7%
Cc1ccccc1C(=O)Nc1cccc(NC(=O)c2ccc(C(C)(C)C)cc2)c1	·	50.1µM*	·	·	·
O=C(Cn1ncc(Cl)c(Cl)c1=O)N1CCN(Cc2ccccc2)CC1	-22.9	-16.9%	-19.6%	11.2µM*	-1.6%
Cc1cccc(CN2C(=O)N(c3ccc(C(C)C)cc3)S(=O)(=O)c3ccccc32)c1	·	17.3%	·	·	·
Cc1cc(C)c(S(=O)(=O)Nc2nnc(C)s2)c(C)c1	0.2	?	3.36µM*	3.8%	-5.3%
CCCCNC(=O)C1(NC(=O)Nc2ccc(C)cc2)CCCCC1	9.6	?	7.52µM*	-3.6%	2.0%
Cc1c(Cc2ccccc2)sc(N)c1C(N)=O	-6.5	·	·	·	·
SMILES	TSHR antag	VDR inh	PLK1 PBD block	uPA generation	TSG101-PTAP inh
COc1cc(NC(=O)CSc2nccn2C)cc(OC)c1OC	·	19.6%	·	·	·
O=C1OC(c2ccccc2)(c2cc(Br)c(O)c(Br)c2)c2ccccc21 (stereo not drawn)	·	-18.0%	23.8µM*	-4.1%	-7.1%
CC1(C)CC(=O)C(C(C#Cc2ccccc2)C2=C(O)CC(C)(C)CC2=O)=C(O)C1	15.9	22.4µM*	4.23µM*	-16.2%	0.1%
Cc1nc2cnc(N3CCNCC3)nc2n(C2CC2)c1=O	·	-6.9%	·	·	·
O=C(O)c1nn(-c2ccc(F)cc2)ccc1=O	-26.3	-5.7%	-6.8%	10.9%	-0.3%
CN(C(=O)C1CCCN(c2ncnc3c2nc2n3CCCCC2)C1)c1ccccc1F (stereo not drawn)	·	5.7%	·	·	·
Cc1ccc(NC(=O)c2c(NC(=O)c3ccc(F)cc3)sc3c2CCCC3)cc1C	·	79.4µM*	·	·	·
COc1ccc(N2CC(C(=O)Nc3nnc(SCC(=O)NCC4CCCO4)s3)CC2=O)cc1 (stereo not drawn)	·	?	29.9µM*	-2.0%	-0.1%
OCCNc1cnc2ccccc2n1	-5.6	?	11.9µM*	4.5%	-1.0%
CN1CCN(CC(O)COCCOc2ccc(Br)cc2)CC1 (stereo not drawn)	8.8	25.1µM*	26.7µM*	-2.1%	-2.1%
COC(=O)c1cc(-c2cccc([N+](=O)[O-])c2)c2c(=O)[nH]c(=O)n(C)c2n1	-5.6	-8.2%	29.9µM*	-3.8%	-5.7%
O=C(N/N=C/c1cc(Cl)ccc1O)c1ccccc1Br	4.5	-6.8%	-18.1%	4.47µM*	-4.6%
CNS(=O)(=O)c1cc2c3c(cccc3c1)C(=O)NC2=O	-2.5	-22.1%	-16.2%	7.08µM*	-8.8%
O=C1NC(c2ccc3c(c2)OCO3)Nc2ccccc21 (stereo not drawn)	-0.2	17.4%	-3.1%	-9.7%	-1.8%
Cc1ccn(S(=O)(=O)c2ccc(C(C)(C)C)cc2)n1	·	-12.2%	-7.4%	2.2%	-8.0%
O=C(CCCNC(=O)c1ccc(Cl)cc1)Nc1ccc(S(=O)(=O)Nc2ncccn2)cc1	0.1	?	26.7µM*	-0.5%	-6.0%
CN1CC[C@@]2(CCCN(C(=O)c3cccc(F)c3)C2)C1	·	-1.7%	·	·	·
Fc1cccc(/C=C2\CCCC3=C2NC(=S)NC3c2cccc(F)c2)c1 (stereo not drawn)	-4.2	79.4µM*	?	-9.7%	-0.4%
COc1ccc(/C=C2\SC(=S)N(NS(=O)(=O)c3ccc(C)cc3)C2=O)c(OC)c1	11.8	-14.2%	?	1.4%	-0.5%
CN1C(=O)/C(=C\c2ccccc2OCc2ccccc2)SC1=S	8.9	39.3%	1.6%	-0.6%	-0.3%
Cc1cccc(N2C(=O)NC3(CCCCC3)C2=O)c1	-2.6	10.5%	0.7%	0.0%	-7.7%
Cc1ccc(OCC(=O)NNC(=O)CSC(=S)N2CCCC2)cc1	8.2	-13.2%	-10.7%	5.0%	-2.5%
CC(=O)c1sc(NC(=O)C2(F)C(F)(F)C(F)(F)C(F)(F)C(F)(F)C2(F)F)nc1C	-75.5*	-6.2%	?	?	-11.5%
COc1ccc(CN2CCNC(=O)C2CC(=O)NCCC2=CCCCC2)c(F)c1 (stereo not drawn)	-4.7	-5.2%	-14.7%	0.2%	-2.4%
CN(C)C(=O)c1ccc(-c2nccc(NCc3cccs3)n2)cc1	·	44.7µM*	·	·	·
O=C(Nc1cccc(NC(=O)c2ccc3c(c2)OCO3)c1)c1ccccc1	6.5	1.6%	-2.5%	-0.6%	-1.1%
CCN(CC)CCNC(=O)c1cn(CC)c2ccc(S(=O)(=O)N3CCc4ccccc4C3)cc2c1=O	-3.6	-17.2%	26.7µM*	?	-3.3%
O=C(N/N=C/c1ccc(N2CCCCC2)o1)c1ccccc1[N+](=O)[O-]	5.6	39.8µM*	-26.5%	-2.5%	-2.6%
